# In publication PMC4552634, “A New Set of Chemical Starting Points with Plasmodium falciparum Transmission-Blocking Potential for Antimalarial Drug Discovery” (PLoS ONE, 2015):
# In all, about 13,000 compounds went through this assay and about 3,200 (25%) showed an effect of 50% or more. This is one part of the list.
# System: P. falciparum stage V gametocytes
# Design: BacTiter-Glo ATP luminescence viability of purified stage V gametocytes in 384-well plates, per cent inhibition versus DMSO
# Settings: 48 h, 5 µM; inhibitor
row,SMILES,% Inhibition [%]
1,COc1cc(NC2CCCC(NCc3cn(S(=O)(=O)c4ccccc4)c4ccccc34)C2)nc2ccccc12 (stereo not drawn) [TCMDC-140505],77.87
2,O=C(/C=C/c1ccccc1Cl)Nc1ccc(Br)c(OCCN2CCN(CCN3CCOCC3)CC2)c1 [TCMDC-140958],-23.86
3,COc1ccc(Cc2c(N)nc3nc(N)nc(N)c3c2C)cc1 [TCMDC-138061],18.63
4,CN1CCN(CC(=O)Nc2ccc(-c3ccc(-c4nc5ccc(C(F)(F)F)cc5[nH]4)cc3)cc2)CC1 [TCMDC-136985],-42.42
5,Cn1cnc(CCNC(=O)c2ccc(-c3cccc(-c4nc5ccccc5[nH]4)c3)cc2)c1 [TCMDC-132495],-19.92
6,O=C(Nc1cccc(CN2CCN(Cc3cccc(O)c3)CC2)c1)c1ccc(Cl)c(Cl)c1 [TCMDC-134618],76.18
7,COc1cc2nccc(Nc3ccc(NC(=O)c4ccc(C)cc4)c(O)c3)c2cc1OC.Cl [TCMDC-138197],20.08
8,O=C(/C=C/c1ccc(Cl)c(Cl)c1)NCCCCCN1CCC(NC(=O)Nc2ccc(Br)cc2)CC1 [TCMDC-135728],5.216
9,O=C(/C=C/c1ccc(Cl)c(Cl)c1)N1CCC(CN2CCC(c3nc4ccccc4n3CCCO)CC2)CC1 [TCMDC-140312],-4.21
10,Cc1cnc(N)c(/C=C/c2cncc(C(=O)NCCc3ccc(Cl)cc3Cl)c2)c1 [TCMDC-134509],-9.663
11,CC[C@H]1CN2CC[C@@H]1C[C@H]2[C@H](O)c1cc(-c2cc(Cl)cc(Cl)c2)nc2ccc(OC)cc12 [TCMDC-141351],45.7
12,NC(N)=NN=Cc1ccc2ccc3ccccc3c2c1 [TCMDC-137902],101.6
13,O=C(Cc1cccc(Cl)c1)Nc1cccc(-c2c[nH]c3nc(Nc4cccc(O)c4)ncc23)c1 [TCMDC-134681],-6.738
14,COc1cccc(C=CC(=O)N(CCN)Cc2ccccc2)c1 [TCMDC-137725],-7.766
15,Cc1ccc(C2CCN(CCCCNC(=O)c3ccc(NC(=O)c4ccc(Cl)cc4)cc3)CC2)c(OCC(F)(F)F)c1 [TCMDC-138572],-14.71
16,CC(C)(C)c1cc(N=NC(=O)c2ccncc2)cc(C(C)(C)C)c1O [TCMDC-123490],-20.54
17,O=C(Nc1cccc(F)c1)N1CCC(NS(=O)(=O)c2ccc(Br)cc2)CC1 [TCMDC-139438],2.418
18,O=C(Nc1cccc(-c2cccc(-c3nc4ccc(F)cc4[nH]3)c2)c1)c1ccncc1 [TCMDC-136959],85.81

row,SMILES,% Inhibition [%]
1,Cc1nc(NCCc2cnc[nH]2)cc(NCc2ccccc2)n1 [TCMDC-135164],-1.635
2,O=C(C1CC1c1ccccc1)N(Cc1ccc(-c2ccc(CNCCc3ccccc3)cc2)cc1)C1CCNCC1 (centres unmarked) [TCMDC-141443],108.5
3,CCOc1ccc2ccccc2c1CNCCCCCCNCc1c(OCC)ccc2ccccc12 [TCMDC-137791],117.2
4,CCN(CC)Cc1cc(Nc2ccnc3cc(Cl)ccc23)ccc1O [TCMDC-123932],-15.23
5,Cc1cc(F)ccc1N(c1nc(-c2cc(Cl)ccc2Cl)cs1)C1CCNC1 (stereo not drawn) [TCMDC-136653],19.89
6,Cc1c(Cc2ccccc2Br)cnc2nc(N)nc(N)c12 [TCMDC-137244],-16.64
7,Cc1cc(N)c2cc(NC(=O)/C=C/c3ccc([N+](=O)[O-])cc3)ccc2n1 [TCMDC-139335],102.5
8,CCn1c(CN2CCC(C)CC2)nc2cc(NC(=O)c3cccs3)ccc21 [TCMDC-124730],-26.92
9,COc1ccc2nccc([C@@H](O)CN3CCC(NCc4cnc5snnc5c4)C(F)C3)c2c1 (some centres unmarked) [TCMDC-141752],25.48
10,O=C(/C=C/c1ccc(Cl)c(Cl)c1)NCCCCCN1CCC(NC(=O)Nc2cccc(C(F)(F)F)c2)CC1 [TCMDC-135724],-61.55
11,COc1ccc(S(=O)(=O)N2CCOCC2)cc1NC(=O)c1cc2ccccc2o1 [TCMDC-124328],-2.829
12,CN(C)CCCNc1nccc(N(C)c2ccc(NC(=O)Nc3cc(C(F)(F)F)ccc3F)cc2)n1 [TCMDC-141633],100.7
13,Cc1ccc(OCCCCON2C(N)=NC(N)=NC2(C)C)cc1C [TCMDC-131655],1.03
14,CCCNC(=O)c1cncc(-c2ccc(CNC3Cc4ccccc4C3)cc2)c1 [TCMDC-134242],-9.717
15,CCOc1ccc(-c2nonc2NC(=O)c2ccccc2Cl)cc1OCC [TCMDC-125205],48.31
16,OC(CNc1ccnc(Nc2cccc(CCN3CCOCC3)c2)n1)c1ccccc1 (centres unmarked) [TCMDC-136463],12.7
17,O=C(NCCCCN1CCC(O)(c2ccc(Cl)cc2)CC1)c1ccc(Br)cc1 [TCMDC-131982],-5.43
